Measured values reported in the supplement of paper PMC11732987, “Enantioselective OTUD7B fragment discovery through chemoproteomics screening and high-throughput optimisation” (Communications Chemistry, 2025).

Experiments:
Assay in all cases: log2 ratio of Biotin-Ahx-Ub-VS probe labelling (fragment/DMSO); higher = less target engagement (more negative = stronger competition), active = hit call of the paper (q ≤ 0.05, log2 ratio ≤ -1)
Conditions in all cases: compound concentration: 200 uM; treatment time: 3 h
USP19 = molecular target: T1, USP19 (UniProt O94966)
T1 sequence (whole entry): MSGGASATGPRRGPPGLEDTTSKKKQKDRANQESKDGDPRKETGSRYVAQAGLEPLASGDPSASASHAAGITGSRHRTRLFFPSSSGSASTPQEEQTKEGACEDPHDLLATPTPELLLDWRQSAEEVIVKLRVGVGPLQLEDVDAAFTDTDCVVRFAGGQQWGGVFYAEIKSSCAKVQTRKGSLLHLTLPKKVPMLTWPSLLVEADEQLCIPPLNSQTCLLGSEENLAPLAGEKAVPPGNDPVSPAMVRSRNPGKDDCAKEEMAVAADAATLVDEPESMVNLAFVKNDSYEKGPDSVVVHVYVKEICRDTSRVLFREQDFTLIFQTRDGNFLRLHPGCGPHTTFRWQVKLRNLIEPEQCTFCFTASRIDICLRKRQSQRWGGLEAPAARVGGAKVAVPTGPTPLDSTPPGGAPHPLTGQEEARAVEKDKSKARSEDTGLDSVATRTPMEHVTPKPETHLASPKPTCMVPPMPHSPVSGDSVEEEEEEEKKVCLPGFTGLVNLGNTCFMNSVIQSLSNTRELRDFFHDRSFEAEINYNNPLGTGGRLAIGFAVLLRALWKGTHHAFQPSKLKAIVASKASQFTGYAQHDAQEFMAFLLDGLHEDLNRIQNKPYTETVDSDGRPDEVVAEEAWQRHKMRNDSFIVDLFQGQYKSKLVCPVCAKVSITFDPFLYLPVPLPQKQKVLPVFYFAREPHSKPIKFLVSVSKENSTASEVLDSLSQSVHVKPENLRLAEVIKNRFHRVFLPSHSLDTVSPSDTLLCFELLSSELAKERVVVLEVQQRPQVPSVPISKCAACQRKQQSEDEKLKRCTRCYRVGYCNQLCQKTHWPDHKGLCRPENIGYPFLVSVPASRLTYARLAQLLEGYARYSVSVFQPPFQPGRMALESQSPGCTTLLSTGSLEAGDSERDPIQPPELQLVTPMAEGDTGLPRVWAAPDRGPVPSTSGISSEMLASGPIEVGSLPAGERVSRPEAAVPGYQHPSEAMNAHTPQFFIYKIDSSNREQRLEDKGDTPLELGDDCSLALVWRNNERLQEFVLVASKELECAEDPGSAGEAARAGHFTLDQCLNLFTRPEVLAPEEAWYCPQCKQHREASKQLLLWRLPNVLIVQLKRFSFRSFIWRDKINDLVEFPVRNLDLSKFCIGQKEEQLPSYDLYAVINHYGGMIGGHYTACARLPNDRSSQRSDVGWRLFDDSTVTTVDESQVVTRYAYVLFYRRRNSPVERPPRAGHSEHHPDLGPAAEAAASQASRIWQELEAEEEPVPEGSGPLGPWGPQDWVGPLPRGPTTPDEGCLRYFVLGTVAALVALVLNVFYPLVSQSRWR
Outline: (§1)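 HEK293T lysate in Tris/CHAPS/IGEPAL buffer with protease inhibitors (495 µg per sample) was given fragment at 200 µM or vehicle for 3 h, in triplicate. It then received Biotin-Ahx-Ub-VS at 0.5 µM final for 1 h. Labelled DUBs were NeutrAvidin-enriched, digested with LysC and trypsin, and run by diaPASEF LC-MS/MS. Values are average log2 fragment/vehicle ratios by unpaired t-test on global-median-normalised Spectronaut quantities of proteins with ≥2 unique peptides.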

USP22 = molecular target: T2, USP22 (UniProt Q9UPT9)
T2 sequence (whole entry): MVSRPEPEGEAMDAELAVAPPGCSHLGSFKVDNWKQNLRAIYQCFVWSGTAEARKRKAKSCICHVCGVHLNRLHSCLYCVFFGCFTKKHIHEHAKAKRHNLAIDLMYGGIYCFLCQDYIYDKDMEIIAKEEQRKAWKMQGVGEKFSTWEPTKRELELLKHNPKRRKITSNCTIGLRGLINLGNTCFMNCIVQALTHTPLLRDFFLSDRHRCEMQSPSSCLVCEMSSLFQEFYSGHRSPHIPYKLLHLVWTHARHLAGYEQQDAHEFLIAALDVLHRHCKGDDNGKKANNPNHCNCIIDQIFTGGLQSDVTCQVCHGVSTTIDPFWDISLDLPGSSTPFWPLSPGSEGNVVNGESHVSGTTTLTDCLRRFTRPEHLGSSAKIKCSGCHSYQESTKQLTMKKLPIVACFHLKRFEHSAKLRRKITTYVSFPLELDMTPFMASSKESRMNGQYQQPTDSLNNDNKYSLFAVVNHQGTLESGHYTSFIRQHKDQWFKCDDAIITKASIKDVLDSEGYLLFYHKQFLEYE
Outline: as §1

USP24 = USP24 (UniProt Q9UPU5)
Outline: as §1

USP25 = molecular target: T3, USP25 (UniProt Q9UHP3)
T3 sequence (whole entry): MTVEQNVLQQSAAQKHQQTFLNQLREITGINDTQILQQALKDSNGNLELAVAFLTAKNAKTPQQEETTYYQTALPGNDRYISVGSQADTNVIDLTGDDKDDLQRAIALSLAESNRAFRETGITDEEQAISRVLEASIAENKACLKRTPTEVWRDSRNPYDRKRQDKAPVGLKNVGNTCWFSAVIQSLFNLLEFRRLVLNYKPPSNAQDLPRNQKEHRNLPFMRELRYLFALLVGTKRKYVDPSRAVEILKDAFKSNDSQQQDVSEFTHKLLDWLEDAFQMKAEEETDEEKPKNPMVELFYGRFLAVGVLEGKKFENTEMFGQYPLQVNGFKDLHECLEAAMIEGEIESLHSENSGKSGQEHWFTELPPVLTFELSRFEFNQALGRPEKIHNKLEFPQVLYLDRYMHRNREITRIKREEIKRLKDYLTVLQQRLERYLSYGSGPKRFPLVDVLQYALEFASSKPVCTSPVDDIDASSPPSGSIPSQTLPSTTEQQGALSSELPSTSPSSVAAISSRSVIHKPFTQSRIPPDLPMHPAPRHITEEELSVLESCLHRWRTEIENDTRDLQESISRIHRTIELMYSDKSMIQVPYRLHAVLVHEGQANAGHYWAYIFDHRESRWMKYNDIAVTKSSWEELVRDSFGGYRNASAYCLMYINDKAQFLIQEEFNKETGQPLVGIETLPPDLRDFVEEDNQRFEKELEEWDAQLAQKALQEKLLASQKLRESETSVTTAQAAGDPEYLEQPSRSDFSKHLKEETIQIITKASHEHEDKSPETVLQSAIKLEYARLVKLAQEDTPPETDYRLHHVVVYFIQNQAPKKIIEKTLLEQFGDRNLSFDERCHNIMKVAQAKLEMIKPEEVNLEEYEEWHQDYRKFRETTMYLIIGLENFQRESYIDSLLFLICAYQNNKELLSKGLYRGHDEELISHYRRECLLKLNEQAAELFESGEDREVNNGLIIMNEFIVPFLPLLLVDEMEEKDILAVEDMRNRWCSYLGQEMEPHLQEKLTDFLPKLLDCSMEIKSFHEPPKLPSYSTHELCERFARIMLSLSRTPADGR
Outline: as §1

USP28 = molecular target: T4, USP28 (UniProt Q96RU2)
T4 sequence (whole entry): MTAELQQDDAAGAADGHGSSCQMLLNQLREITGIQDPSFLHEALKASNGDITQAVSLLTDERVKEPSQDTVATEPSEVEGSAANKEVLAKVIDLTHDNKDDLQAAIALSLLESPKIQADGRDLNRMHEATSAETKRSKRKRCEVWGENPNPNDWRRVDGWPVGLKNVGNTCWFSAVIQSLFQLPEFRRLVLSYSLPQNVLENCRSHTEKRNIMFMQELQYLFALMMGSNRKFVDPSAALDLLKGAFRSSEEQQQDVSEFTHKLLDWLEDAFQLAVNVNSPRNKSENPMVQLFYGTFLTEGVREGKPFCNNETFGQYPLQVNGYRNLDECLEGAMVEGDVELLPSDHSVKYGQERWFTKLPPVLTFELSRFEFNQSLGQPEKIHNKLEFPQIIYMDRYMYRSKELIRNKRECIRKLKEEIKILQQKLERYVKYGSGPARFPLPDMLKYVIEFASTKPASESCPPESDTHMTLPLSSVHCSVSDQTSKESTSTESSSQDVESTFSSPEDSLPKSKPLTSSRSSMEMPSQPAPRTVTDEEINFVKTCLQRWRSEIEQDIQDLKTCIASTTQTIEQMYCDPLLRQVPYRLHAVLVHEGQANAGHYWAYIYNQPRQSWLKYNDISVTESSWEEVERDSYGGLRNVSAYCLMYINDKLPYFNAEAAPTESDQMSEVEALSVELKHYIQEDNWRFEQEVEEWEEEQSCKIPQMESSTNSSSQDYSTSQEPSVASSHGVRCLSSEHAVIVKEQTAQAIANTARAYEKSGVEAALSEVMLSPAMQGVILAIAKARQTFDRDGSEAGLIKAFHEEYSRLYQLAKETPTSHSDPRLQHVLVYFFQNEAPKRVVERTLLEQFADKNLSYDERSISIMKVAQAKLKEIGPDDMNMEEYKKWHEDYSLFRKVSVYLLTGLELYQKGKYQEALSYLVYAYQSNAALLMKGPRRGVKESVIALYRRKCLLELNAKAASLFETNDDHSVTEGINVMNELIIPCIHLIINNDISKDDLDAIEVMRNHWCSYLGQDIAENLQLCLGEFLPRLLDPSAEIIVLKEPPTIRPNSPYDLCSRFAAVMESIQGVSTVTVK
Outline: as §1

Measured: log2 ratio of Biotin-Ahx-Ub-VS probe labelling

USP24, sequence (Q9UPU5 whole entry): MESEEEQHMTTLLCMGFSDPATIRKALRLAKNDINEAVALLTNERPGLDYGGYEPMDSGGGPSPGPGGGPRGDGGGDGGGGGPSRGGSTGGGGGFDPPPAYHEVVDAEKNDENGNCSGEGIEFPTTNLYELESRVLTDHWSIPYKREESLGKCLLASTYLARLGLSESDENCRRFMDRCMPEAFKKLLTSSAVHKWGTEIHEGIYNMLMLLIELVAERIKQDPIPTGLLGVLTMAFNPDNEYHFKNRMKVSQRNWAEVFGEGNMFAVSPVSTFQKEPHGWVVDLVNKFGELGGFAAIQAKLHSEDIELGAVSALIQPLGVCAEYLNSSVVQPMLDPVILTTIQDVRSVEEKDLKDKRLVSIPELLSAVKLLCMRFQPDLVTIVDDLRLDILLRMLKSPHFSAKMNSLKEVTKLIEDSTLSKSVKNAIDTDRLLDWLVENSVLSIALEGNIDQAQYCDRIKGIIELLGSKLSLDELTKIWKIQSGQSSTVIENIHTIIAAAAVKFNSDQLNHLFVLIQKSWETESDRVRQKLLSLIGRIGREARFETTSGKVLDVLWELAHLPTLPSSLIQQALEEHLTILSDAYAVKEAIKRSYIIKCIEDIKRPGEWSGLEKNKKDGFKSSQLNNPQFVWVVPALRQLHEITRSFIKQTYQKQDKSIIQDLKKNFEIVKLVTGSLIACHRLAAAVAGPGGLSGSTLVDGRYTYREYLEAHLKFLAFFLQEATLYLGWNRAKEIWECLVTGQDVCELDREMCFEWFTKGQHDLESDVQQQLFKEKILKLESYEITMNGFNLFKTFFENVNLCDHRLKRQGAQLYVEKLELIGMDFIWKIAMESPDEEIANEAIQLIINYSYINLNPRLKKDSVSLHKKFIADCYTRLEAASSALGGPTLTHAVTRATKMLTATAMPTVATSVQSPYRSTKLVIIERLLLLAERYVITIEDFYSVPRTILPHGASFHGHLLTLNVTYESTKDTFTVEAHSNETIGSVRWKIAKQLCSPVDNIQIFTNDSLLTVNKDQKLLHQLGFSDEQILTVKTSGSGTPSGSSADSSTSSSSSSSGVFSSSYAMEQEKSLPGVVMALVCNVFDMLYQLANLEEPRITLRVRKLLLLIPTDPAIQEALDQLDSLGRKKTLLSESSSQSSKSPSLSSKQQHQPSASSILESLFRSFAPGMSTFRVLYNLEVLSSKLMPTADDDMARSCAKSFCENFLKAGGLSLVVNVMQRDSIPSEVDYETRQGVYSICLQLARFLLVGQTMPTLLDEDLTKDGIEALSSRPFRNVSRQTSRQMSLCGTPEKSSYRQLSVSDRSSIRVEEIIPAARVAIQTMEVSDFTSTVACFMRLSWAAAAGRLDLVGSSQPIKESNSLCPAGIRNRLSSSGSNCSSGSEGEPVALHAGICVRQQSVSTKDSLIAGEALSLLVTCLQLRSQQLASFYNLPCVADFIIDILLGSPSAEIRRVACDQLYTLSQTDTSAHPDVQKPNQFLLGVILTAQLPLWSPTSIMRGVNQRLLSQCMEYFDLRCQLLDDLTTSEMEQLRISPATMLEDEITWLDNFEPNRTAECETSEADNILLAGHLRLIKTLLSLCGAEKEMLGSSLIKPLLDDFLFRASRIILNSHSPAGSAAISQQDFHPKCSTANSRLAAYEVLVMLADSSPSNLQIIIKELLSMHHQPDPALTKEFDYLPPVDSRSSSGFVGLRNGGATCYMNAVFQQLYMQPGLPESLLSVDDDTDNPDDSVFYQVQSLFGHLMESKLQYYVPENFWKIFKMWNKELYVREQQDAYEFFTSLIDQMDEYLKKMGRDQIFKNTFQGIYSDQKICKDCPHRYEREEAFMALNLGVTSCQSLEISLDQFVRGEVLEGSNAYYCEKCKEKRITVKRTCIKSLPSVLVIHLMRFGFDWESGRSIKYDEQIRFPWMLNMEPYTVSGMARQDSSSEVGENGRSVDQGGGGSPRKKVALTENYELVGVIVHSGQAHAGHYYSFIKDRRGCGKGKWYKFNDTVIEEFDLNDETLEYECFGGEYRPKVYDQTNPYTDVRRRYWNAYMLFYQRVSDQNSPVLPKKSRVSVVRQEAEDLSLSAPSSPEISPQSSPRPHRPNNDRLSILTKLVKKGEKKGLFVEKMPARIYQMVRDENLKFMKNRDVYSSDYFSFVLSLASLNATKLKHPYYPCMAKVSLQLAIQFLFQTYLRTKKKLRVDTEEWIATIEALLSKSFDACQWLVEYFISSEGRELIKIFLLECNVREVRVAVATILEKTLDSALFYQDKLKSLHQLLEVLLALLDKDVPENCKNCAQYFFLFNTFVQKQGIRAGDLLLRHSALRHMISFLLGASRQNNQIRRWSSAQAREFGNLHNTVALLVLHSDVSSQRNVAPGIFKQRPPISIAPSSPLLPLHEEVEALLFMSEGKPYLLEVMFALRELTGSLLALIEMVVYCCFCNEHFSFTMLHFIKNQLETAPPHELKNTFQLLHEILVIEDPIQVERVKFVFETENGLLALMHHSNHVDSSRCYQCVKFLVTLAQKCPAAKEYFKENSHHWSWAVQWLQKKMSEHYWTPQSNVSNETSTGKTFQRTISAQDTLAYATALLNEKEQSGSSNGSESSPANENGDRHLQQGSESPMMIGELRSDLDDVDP

O=C(CCl)N1CCC[C@@H]1c1ccon1
inactive: USP19 -0.377 | USP22 -0.153 | USP24 -0.653 | USP25 -0.618 | USP28 -0.64
